MLLE-PAM2 inh = blocks PAM2 peptide binding to the PABP1 MLLE domain. inhibition, % at 20 µM. P11940. 360,000 tested, 0.36% active. GST-MLLE / FITC-PAM2 fluorescence polarization; in the data active means inhibition above about 35%, passing the limit was not always enough
Target sequence (P11940 whole entry, looked up, the tested form may be a part): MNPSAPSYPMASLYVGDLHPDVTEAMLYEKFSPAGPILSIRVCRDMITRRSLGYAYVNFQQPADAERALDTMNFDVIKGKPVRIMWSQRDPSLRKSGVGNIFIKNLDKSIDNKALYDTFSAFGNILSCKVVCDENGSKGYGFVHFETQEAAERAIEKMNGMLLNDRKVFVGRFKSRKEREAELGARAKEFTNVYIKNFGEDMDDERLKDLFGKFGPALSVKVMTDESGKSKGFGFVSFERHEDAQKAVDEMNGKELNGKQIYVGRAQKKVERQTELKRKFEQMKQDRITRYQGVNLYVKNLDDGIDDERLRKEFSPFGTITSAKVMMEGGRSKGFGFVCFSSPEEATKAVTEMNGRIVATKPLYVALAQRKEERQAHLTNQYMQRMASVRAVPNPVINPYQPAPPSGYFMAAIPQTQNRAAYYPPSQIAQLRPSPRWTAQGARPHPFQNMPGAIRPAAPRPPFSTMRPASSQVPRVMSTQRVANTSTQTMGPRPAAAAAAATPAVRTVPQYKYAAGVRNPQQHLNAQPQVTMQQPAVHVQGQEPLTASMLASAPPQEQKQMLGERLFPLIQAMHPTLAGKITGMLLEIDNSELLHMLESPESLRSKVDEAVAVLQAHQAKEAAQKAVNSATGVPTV
Efflux pump inh = blocks antifungal efflux pumps in multiplex yeast assay; S. cerevisiae Candida pump triplex, Nile Red efflux; inhibition, % at 10 µM; 330,000 tested, 0.44% active;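 active means plate passing quality check with inhibition over a set limit, or well fluorescence over plate mean plus 4 SD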;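 further: Nile Red retained in pooled yeast measured as flow cytometry median fluorescence; higher means more Nile Red kept so more efflux inhibition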
ALR inh = blocks human ALR sulfhydryl oxidase activity; 290,000 tested, 3.8% active; inhibition, % (no concentration beside the values); P55789; purified ALR, DTT oxidation, H2O2 HRP-luminol luminescence;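 active means mean replicate inhibition above about 79%, with every replicate also reaching it, limit read from the data; inconclusive means only one of the two criteria met; inactive means mean below limit and not every replicate reaching it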
eIF4H inh = inhibitors of RNA binding by human eIF4H; Q15056; eIF4H fluorescence polarization binding assay; inhibition, % at 35 µM; 290,000 tested, 0.94% active; AID 2012;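 further: calls also rest on retests at 20 µM and on dose response follow-up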
UBC9 SUMO inh = SUMOylation inhibition; 290,000 tested, 0.36% active; AID 2006; inhibition, % at 35 µM; HTRF SUMOylation assay, SAE1/SAE2 + UBC9, in vitro; P63279; in the data active means inhibition above about 50%, passing the limit was not always enough; inconclusive means no clear call, values can overlap the other calls
PABP FP inh = blocks human PABP binding to poly(A) RNA; fluorescence polarization; inhibition, % at 35 µM; 290,000 tested, 1% active; P11940;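 further: calls also rest on retests at 20 µM and on dose response follow-up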
Large screens that a line does not name were inactive. Shown are actives, neighbours in structure and some others; about 4.7% of the full set was active somewhere. Unless noted, how the calls were made is not given here.

COc1cc2cc3c(N)c(C(=O)NCc4ccco4)sc3nc2cc1OC	eIF4H inh 81.8, PABP FP inh 108.7
CCOC(=O)CN1CCc2c(C)nc3c(-c4ccc(OC)c(OC)c4)cnn3c21	ALR inh 83.5
Cc1nc(C2CCC3C4CCC5=CC(=O)CC[C@]5(C)C4CC[C@]23C)cs1 (stereo not given in full)	Efflux pump inh 2.0 (no result: MLLE-PAM2 inh)
Cc1ccc(C)c(N(C)S(=O)(=O)c2ccc3c(c2)oc(=O)n3C)c1	none
Cc1cccc(C(=O)NNC(=O)c2ccc3ccccc3c2)c1	none (no result: Efflux pump inh, ALR inh, eIF4H inh, UBC9 SUMO inh, PABP FP inh)
COc1cc(/C=C2/SC(=Nc3ccc(O)cc3)NC2=O)ccc1O	none
Cc1ccc2c(c1)[C@H]1[C@H](CO2)[C@H](c2ccccc2)[C@]2(C)C(=O)Nc3ccccc3C(=O)N12	none (no result: eIF4H inh, UBC9 SUMO inh, PABP FP inh)
CCOc1cc(/C=N/Nc2cccc(C(=O)O)c2)ccc1OC(=O)c1ccccc1	none (no result: Efflux pump inh, ALR inh)
COCc1cc(=O)[nH]c(/N=C(\N)Nc2cccc(Cl)c2)n1	none
O=C(CN1CCN(c2ccccc2O)CC1)NCCCc1ccccc1	ALR inh 98.8, PABP FP inh inconclusive
Cc1ccc(C(C2=C(O)CC(C)(C)CC2=O)C2C(=O)CC(C)(C)CC2=O)s1 (stereo not given)	ALR inh 98
CCOC(=O)C1=C(c2ccccc2)NC(=O)NC1c1ccc(N(C)C)cc1 (stereo not given)	ALR inh 99.0
COc1ccc(/C=C2\Oc3cc(OCC(=O)N4CCC[C@H]4CO)ccc3C2=O)c(OC)c1	PABP FP inh 17
O=[N+]([O-])c1ccccc1S(=O)(=O)n1cnc2ccccc21	ALR inh 94.9
N#C/C(=C\c1ccncc1)C(=O)Nc1ccc(C(=O)O)cc1	ALR inh 95
COC(=O)CSc1nc(N2CCOCC2)c2c(c1C#N)CC(C)(C)N(C)C2	ALR inh 94.7, eIF4H inh inconclusive, PABP FP inh inconclusive
CCCCOC(=O)Nc1ccc(S(=O)(=O)Nc2ccc([N+](=O)[O-])cc2)cc1	PABP FP inh 1.3
C=CC[C@H](CC(=O)N(CCO)Cc1ccccc1)C(=O)N[C@H](COC(=O)[C@@H](CC=C)CC(=O)OC(C)(C)C)c1ccccc1	none (no result: eIF4H inh, UBC9 SUMO inh, PABP FP inh)
COc1cccc(C2=Nc3cccc4cccc(c34)N2)c1	none
CCCCOc1ccc(C(=S)N2CCC(C(N)=O)CC2)cc1	none
COc1c(F)c(F)c(C(=O)O)c(Nc2ccc(C)cc2C)c1F	ALR inh 96.9
CCn1nc(C)c(CN2CCC(C(=O)Nc3cccc(-c4cccc(Cl)c4)c3)CC2)c1C	none
O=c1cc(-c2ccc(O)cc2)oc2c(O)c(O)c(O)c(O)c12	ALR inh 86.4, eIF4H inh 90.6, PABP FP inh 82.8
C/C(=N\NC(=O)C(c1ccccc1)c1ccccc1)c1ccccn1	none (no result: ALR inh)
Nc1nonc1-n1nnc(C(=O)N/N=C/c2ccccc2Cl)c1CSc1ccccc1	none
COc1ccc(NC(=O)CC2C(=O)Nc3ccccc3N2CC(=O)N2CCCC2)cc1 (stereo not given)	ALR inh 98 (no result: eIF4H inh, UBC9 SUMO inh, PABP FP inh)
O=c1[nH]c(C2CCN(S(=O)(=O)c3ccc4c(c3)OCCO4)CC2)nc2c1nnn2Cc1c(F)cccc1Cl	none (no result: ALR inh)
Cc1ccc(CNC(=O)CCc2cn(C)c3ccccc23)cc1	none
C[C@@H]1CCCCO[C@H](CN(C)C(=O)C2CCCCC2)[C@@H](C)CN([C@H](C)CO)C(=O)c2cc(N(C)C)ccc2O1	none (no result: Efflux pump inh, ALR inh, eIF4H inh, UBC9 SUMO inh, PABP FP inh)
CCc1ccc(C(C(=O)NC2CCCC2)N(Cc2cccnc2)C(=O)c2csnn2)cc1 (stereo not given)	none
CCN(c1ccccc1)S(=O)(=O)c1cc(C(=O)O)ccc1C	eIF4H inh 53, PABP FP inh 26
Cc1cc2c(cc(C(=O)O)n2C)s1	ALR inh 79
Cn1c2ccccc2c2cc(/C=N/NC(=O)c3cc(O)ccc3O)ccc21	eIF4H inh 86, UBC9 SUMO inh 58, PABP FP inh 74
COC(=O)C1=COC(OC2OC(CO)C(O)C(O)C2O)C2C1C=CC2(O)CO (stereo not given)	eIF4H inh 89, PABP FP inh 62
COc1ccc(-c2cc(C(F)F)n3ncc(C(=O)N4CCc5ccccc54)c3n2)cc1	none
N#CC1=C(N)C(C#N)(C#N)C(c2cccnc2)C2CCCC=C12 (stereo not given)	eIF4H inh 120 (no result: MLLE-PAM2 inh)
CCn1c(O)c(C=Nc2ccccc2)sc1=S	none (no result: MLLE-PAM2 inh)
CC[C@H](C)NC(=O)c1ccc(Cn2c(=S)[nH]c3c([nH]c4ccc(OC)cc43)c2=O)cc1	none
Cc1ccc(C)n1Cc1ccc(C(=O)O)cc1	eIF4H inh 93.0, PABP FP inh 88.2 (no result: ALR inh)
Cc1ccc(N/N=C(\C#N)C(=N)N2CCCCCC2)cc1	none
CC(=O)N1CCc2cc(S(=O)(=O)CCC(=O)N3CCN(c4cc(C)ccc4C)CC3)ccc21	none
Cc1ccc(S(=O)(=O)N(C)C)cc1NC(=O)C1CCCCN1S(=O)(=O)c1ccccc1 (stereo not given)	none (no result: eIF4H inh, UBC9 SUMO inh, PABP FP inh)
O=C(CCC(NC(=O)OCc1ccccc1)C(=O)OCC(=O)N1CCCCC1)OCC(=O)N1CCCCC1 (stereo not given)	none
O=S(=O)(c1ccccc1)N1CCN=C1SCc1cccnc1	ALR inh 100
CCCCc1ccc(NC(=O)CSc2nc(=O)n(CCN(C)C)c3c2CCC3)cc1	ALR inh 98 (no result: eIF4H inh, UBC9 SUMO inh, PABP FP inh)
CCc1nc2c(OCC(=O)N3CCOCC3)cccn2c1N(C=O)Cc1ccccc1	none (no result: Efflux pump inh, ALR inh, eIF4H inh, UBC9 SUMO inh, PABP FP inh)
COc1ccc(S(=O)(=O)N2CCN(C(=O)CSC(=S)N3CCCC3)CC2)cc1	none (no result: eIF4H inh, UBC9 SUMO inh, PABP FP inh)
Cc1cccc(OCCC(=O)Nc2ccc(N3CCOCC3)cc2N2CCOCC2)c1	none (no result: ALR inh, eIF4H inh, UBC9 SUMO inh, PABP FP inh)
c1csc(CNc2nc3ccccc3n2CCN2CCOCC2)c1	none
Cc1cc(NC(=O)CSc2ccc3ccccc3c2)no1	ALR inh 99
C[N+](C)(C)CCN(Cc1ccc(Cl)cc1)c1ccccn1	PABP FP inh 77.9
CCOc1ccc(NCc2cccn2-c2nnc(N3CCC(C(=O)NCCCN4CCCCC4CC)CC3)s2)cc1 (stereo not given)	ALR inh 99
COc1ccccc1C(=O)COC(=O)C1CCN(S(=O)(=O)c2ccccc2)CC1	none (no result: Efflux pump inh, ALR inh, eIF4H inh, UBC9 SUMO inh, PABP FP inh)
O=C(O)C(Cc1ccccc1)N1C(=O)/C(=C/C=C/c2ccco2)SC1=S (stereo not given)	eIF4H inh 84.6, UBC9 SUMO inh 73.0, PABP FP inh 97.0 (no result: Efflux pump inh, ALR inh)
O=C(COC(=O)C1CC2C=CC1C2)NCc1ccco1 (stereo not given)	eIF4H inh 93, PABP FP inh 41 (no result: ALR inh)
O=C(CSc1n[nH]c(-c2cccs2)n1)N1CCCC1	none (no result: eIF4H inh, UBC9 SUMO inh, PABP FP inh)
O=C(CCc1ccc(O)c(O)c1)NNC(=S)Nc1ccc(Br)cc1Cl	ALR inh 99
Cc1occc1C(=O)Nc1c(F)c(F)c(F)c(F)c1F	ALR inh 97
COc1cc(C2C3=C(CCCC3=O)Nc3[nH]n(-c4ccccc4)c(=O)c32)ccc1O (stereo not given)	ALR inh 99.9
COC(=O)[C@@H](NC(=O)Nc1ccc(S(N)(=O)=O)cc1)C(C)C	none
O=C1C(Cl)=C(N2CCOCC2)C(=O)N1CCc1ccccc1	none (no result: ALR inh)
O=c1c2ccccc2sn1-c1ccc(F)cc1	MLLE-PAM2 inh 37 (no result: eIF4H inh, UBC9 SUMO inh, PABP FP inh)
O=C(Cc1ccc(Cl)cc1)N1CCN(c2ccccc2)CC1	ALR inh 87.8
CN(C)CCn1c(=O)n(Cc2ccco2)c(=O)c2c3c(sc21)CCCCC3	none
O=C(N/N=C/c1sc2ccccc2c1O)c1ccccc1	ALR inh 88.1, eIF4H inh inconclusive
CCOC(=O)N1C(=O)NC(=O)C1c1ccc(OC)cc1 (stereo not given)	none (no result: Efflux pump inh, ALR inh, eIF4H inh, UBC9 SUMO inh, PABP FP inh)

Bioassay records from PubChem.
